Reference: PubChem BioAssay (NCI)
This is part of a sample that, as a whole, favours compounds with a hit. Of some 79,000 tested, about 15% had one in any assay. Unmarked numbers belong to inactive results. Active and inactive are the calls of the source. Rule as the data show it: active = growth inhibition above about 70%; inactive = the rest. Where a SMILES comes first, the peptide text is derived from it. The star is where a group is joined. Cbz = O=C(OCc1ccccc1)*

Tests used:
[1] = NCI Yeast Anticancer Drug Screen. Data for the rad50 strain (AID 155);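 also: 0% = growth of vehicle-only cultures of the same strain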; conditions: S. cerevisiae rad50 strain growth inhibition, active compounds read high
Summary of the method: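 Relative growth inhibition (compound vs vehicle) was measured in yeast with a defined repair-gene alteration.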

[2] = NCI Yeast Anticancer Drug Screen. Data for the mec2-1 strain (AID 157); conditions: S. cerevisiae mec2-1 strain, active compounds read high
Summary of the method: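 Growth inhibition is read against vehicle-treated controls after compound exposure of the mec2-1 yeast strain, which is defective in DNA damage repair or cell cycle control.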

[3] = NCI Yeast Anticancer Drug Screen. Data for the sgs1 mgt1 strain (AID 161);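 also: 0% = growth of cultures given vehicle only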; conditions: S. cerevisiae sgs1 mgt1 strain, active compounds read high
Summary of the method: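 Yeast cells carrying a defined DNA-repair defect were exposed to test compounds. Growth inhibition was measured relative to vehicle-treated controls.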

[4] = NCI Yeast Anticancer Drug Screen. Data for the cln2 rad14 strain (AID 165);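 also: 0% = growth equal to vehicle treated cultures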; conditions: S. cerevisiae cln2 rad14 strain, active compounds read high
Summary of the method: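 Growth inhibition, relative to vehicle-treated controls, is the read-out. The test organism is a yeast strain with defined genetic alterations, cln2 rad14.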

[5] = NCI Yeast Anticancer Drug Screen. Data for the bub3 strain (AID 167); conditions: S. cerevisiae bub3 mutant strain, active compounds read high
Summary of the method: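 Screening used yeast with an engineered genetic alteration affecting cell cycle control. Compound-exposed cultures were compared with vehicle cultures, and reduced growth was taken as inhibition.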

[6] = NCI Yeast Anticancer Drug Screen. Data for the mlh1 rad18 strain (AID 175); conditions: S. cerevisiae mlh1 rad18 strain growth inhibition, active compounds read high
Summary of the method: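 Cells of a genetically altered yeast strain, deficient in DNA damage repair, were treated with compound. Their growth was then compared with that of vehicle-treated cultures to give inhibition.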

[7] = at 5.0 µM (retest, dose inferred, filed as 0.5)
[8] = at 50.0 µM (retest, dose inferred, filed as 5.0)

| Structure (SMILES) | growth inhibition [1, 7] | growth inhibition [1, 8] | growth inhibition ([1]; at 50.0 µM) | growth inhibition [2, 7] | growth inhibition [2, 8] | growth inhibition ([2]; at 50.0 µM) | growth inhibition [3, 7] | growth inhibition [3, 8] | growth inhibition ([3]; at 50.0 µM) | growth inhibition [4, 7] | growth inhibition [4, 8] | growth inhibition ([4]; at 50.0 µM) | growth inhibition [5, 7] | growth inhibition [5, 8] | growth inhibition ([5]; at 50.0 µM) | growth inhibition [6, 7] | growth inhibition [6, 8] | growth inhibition ([6]; at 50.0 µM) |
| --- | --- | --- | --- | --- | --- | --- | --- | --- | --- | --- | --- | --- | --- | --- | --- | --- | --- | --- |
| c1cc2c(c3c1CN(C1CCCCC1)CO3)OCN(C1CCCCC1)C2 | 2% | 19% | -11% | 4% | 10% | -29.6% | 6% | 16% | 32.1% | -12% | 16% | -27.2% | 5% | 28% | 65% | 6% | 10% | 12.4% |
| O=C(/C=C\c1ccc(Cl)c(Cl)c1)c1cccs1 | 13% | -9% | 58.9% | -2% | 4% | 64.4% | 4% | -25% | 92.2% (active) | -6% | -3% | 51.6% | -4% | 11% | 89.7% (active) | -3% | 6% | 85.5% (active) |
| Cc1ccc(C)c(NC(=O)CCC(=O)CC(=O)c2ccncc2)c1 | -4% | 12% | -32% | 3% | 4% | 7.45% | 8% | 4% | 16.8% | -4% | 3% | 1.25% | -7% | 4% | 10.7% | 0% | -1% | 24.1% |
| Oc1ccc(C(=C(Br)c2ccccc2)c2ccc(O)cc2)cc1 | 98% (active) | 98% (active) | 87.7% (active) | 99% (active) | 99% (active) | 91.5% (active) | 99% (active) | 99% (active) | 85.1% (active) | 99% (active) | 99% (active) | 89.5% (active) | 99% (active) | 99% (active) | 89.3% (active) | 99% (active) | 99% (active) | 85.3% (active) |
| CN(NC(=O)/C(=C/c1ccc2c(c1)OCO2)NC(=O)c1ccccc1)c1ccnc2cc(Cl)ccc12 | -7% | -10% | 89.7% (active) | -15% | -2% | 46% | -9% | -15% | 78% (active) | 22% | 11% | 55.6% | 8% | 33% | 72.2% (active) | 10% | 11% | 87.7% (active) |
| COC1=CC(=O)c2c(ccc3ncnc(N)c23)C1=O | 20% | 73% (active) | 22% | 15% | 15% | 3.35% | 14% | 28% | -6% | 18% | 32% | 24.9% | 19% | -11% | 17.5% | 13% | 59% | -4.3% |
| O=C1C(Sc2ccc3ccccc3c2)=C(Sc2ccc3ccccc3c2)C(=O)c2ccccc21 | 34% | 90% (active) | 94.2% (active) | 21% | 94% (active) | 99% (active) | 36% | 93% (active) | 98.9% (active) | 7% | 89% (active) | 98.3% (active) | 71% (active) | 90% (active) | 98.9% (active) | 16% | 89% (active) | 96.8% (active) |
| COc1ccc2c(c1)nc1cc(Cl)ccc1[n+]2C | 8% | 97% (active) | 82.2% (active) | 2% | 95% (active) | 52.5% | -5% | 97% (active) | 74.1% (active) | 0% | 97% (active) | 64.4% | 9% | 93% (active) | 86.3% (active) | 5% | 97% (active) | 85.3% (active) |
| CCOC(=O)CNC(=O)CNC(=O)CNC(=O)OCc1ccccc1 (Cbz-Gly-Gly-Gly-OEt) | -9% | -3% | 7.6% | -11% | -3% | -0.7% | -7% | 4% | -12.2% | -62% | -4% | 38.5% | -7% | 42% | 13.8% | 1% | -13% | 14.2% |
| O=C(O)CCC(=O)c1ccc2c(c1)CCCC2 | -5% | -1% | 71.7% (active) | -9% | 19% | 42.1% | -5% | 0% | 77.2% (active) | 1% | 25% | -24.1% | -16% | -48% | 20.7% | 0% | -6% | 77.6% (active) |
| CC(C)(S[S-])S[S-].[Ti].[c-]1[c-][c-][cH-][c-]1.[c-]1[c-][c-][cH-][c-]1 | 23% | 97% (active) | 84.1% (active) | -2% | 98% (active) | 57.9% | 10% | 98% (active) | 95.2% (active) | 11% | 97% (active) | 21.7% | 24% | 98% (active) | 46.4% | 31% | 98% (active) | 87.3% (active) |
| O=C(OC1C=C=CS(=O)(=O)CC#C/C=C\1)c1cnc2ccccc2n1 (stereo unspecified) | 15% | 96% (active) | 76.9% (active) | -17% | 95% (active) | 75.8% (active) | -28% | 91% (active) | 74.3% (active) | 15% | 90% (active) | 78.5% (active) | -36% | 94% (active) | 79.5% (active) | 19% | 97% (active) | 69.3% |
| O=C(c1ccccc1)N(c1ccccc1)c1ccc2ccccc2c1 | -3% | 16% | 5.8% | -3% | 21% | -6.1% | -5% | 77% (active) | 12% | -35% | 30% | 12.3% | 13% | 67% | 21.8% | -12% | 67% | -1.8% |
| O=C(CNc1ccc(Cl)cc1)Nn1c(-c2ccccc2)nc2ccccc2c1=O | 8% | 29% | 64.7% | -9% | 42% | 56.6% | 10% | 30% | 79% (active) | 11% | 32% | 45.2% | -7% | 31% | 62.1% | 4% | 51% | 81.3% (active) |
| CCOC(=O)C12CCSC1C1(C#N)C(C#N)=CC2(N=P(c2ccccc2)(c2ccccc2)c2ccccc2)n2c(=O)n(-c3ccccc3)c(=O)n21 (stereo unspecified) | 45% | 29% | 68% | 93% (active) | 18% | 39.9% | 28% | 8% | 59.9% | 32% | 34% | 58.5% | 96% (active) | 46% | 88.5% (active) | 46% | 31% | 53.9% |
| C=C1CC23CCC4C(C)(C(=O)O)CCCC4(C)C2CCC1C3 (stereo unspecified) | 27% | 98% (active) | 90.5% (active) | 40% | 98% (active) | 91% (active) | 18% | 97% (active) | 90% (active) | 19% | 97% (active) | 87.2% (active) | 13% | 97% (active) | 89.3% (active) | 49% | 98% (active) | 82% (active) |
| Cc1ccc(SSCCCS(=O)O)cc1 | -1% | -93% | 61.1% | -3% | 60% | 50.7% | 6% | 78% (active) | 83.8% (active) | -12% | 41% | 60.1% | 4% | 82% (active) | 66.3% | 3% | 66% | 75.2% (active) |
